A selection: hits, their analogues and other compounds. The true share with any hit is near 2.4%.
Pol eta inh-1: qHTS for Inhibitors of Polymerase Eta. AID 588591, 2011. recombinant Pol eta, fluorescent DNA replication assay. DNA polymerase eta (Homo sapiens), Q9Y253. Potency, µM (series often up to 114 µM), actives largely listed as inhibitors. actives 1.2% (n = 390,000)
Target sequence (Q9Y253 whole entry, looked up): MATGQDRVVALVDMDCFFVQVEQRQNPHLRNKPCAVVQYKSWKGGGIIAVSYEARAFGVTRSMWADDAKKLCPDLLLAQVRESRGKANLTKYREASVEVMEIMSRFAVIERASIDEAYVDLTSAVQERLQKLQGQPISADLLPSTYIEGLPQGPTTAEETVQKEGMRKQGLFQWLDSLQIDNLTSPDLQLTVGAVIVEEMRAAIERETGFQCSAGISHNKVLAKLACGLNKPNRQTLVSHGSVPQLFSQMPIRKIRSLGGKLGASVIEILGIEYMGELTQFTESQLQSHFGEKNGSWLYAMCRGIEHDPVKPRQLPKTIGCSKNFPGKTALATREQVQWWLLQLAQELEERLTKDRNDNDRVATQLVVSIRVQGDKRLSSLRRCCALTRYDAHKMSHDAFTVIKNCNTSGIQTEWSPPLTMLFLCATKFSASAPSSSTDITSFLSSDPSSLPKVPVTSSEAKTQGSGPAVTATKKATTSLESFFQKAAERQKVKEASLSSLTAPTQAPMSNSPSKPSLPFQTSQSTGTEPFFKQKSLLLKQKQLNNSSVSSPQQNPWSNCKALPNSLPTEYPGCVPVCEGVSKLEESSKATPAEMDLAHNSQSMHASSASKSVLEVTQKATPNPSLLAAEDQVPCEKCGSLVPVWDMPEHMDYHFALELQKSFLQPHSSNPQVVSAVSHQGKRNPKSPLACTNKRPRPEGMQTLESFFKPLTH
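Pol eta (10 nM) was preincubated with compounds for 15 min at room temperature, after which fluorescent replication substrate (50 nM final) was added to start the reaction. Fluorescence was read kinetically at 0 and 10 min.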
FEN1 inhibitor: qHTS Assay for the Inhibitors of Human Flap endonuclease 1 (FEN1). AID 588795, 2011. Potency, µM (series often up to 114 µM), usual class: inhibitors. actives 0.35% (n = 390,000). Recombinant FEN1 flap cleavage, fluorescence, 15 min; note: nearly all actives have a fitted effect of over 65% in size
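FEN1 at 10 nM preincubated with compounds 15 min at room temperature, then flap DNA substrate added at 50 nM final. Signal read at 0 and 15 min; concentration-response fitted with four-parameter Hill equation.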
Pol iota inh: qHTS for Inhibitors of Polymerase Iota; Pol iota fluorescent replication assay, 10 min; Potency, µM (highest dose often 115 µM), actives largely listed as inhibitors; actives 1% (n = 390,000)
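Pol iota at 10 nM preincubated 15 min with compounds at room temperature; reaction started with fluorescent substrate, 50 nM final. Fluorescence read kinetically at 0 and 10 min; buffer-only wells as negative control.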
WRN inhibitor: qHTS for Inhibitors of WRN Helicase; actives 0.46% (n = 360,000); WRN helicase unwinding, fluorescent forked duplex, kinetic; Potency, µM (highest dose often 114 µM), hits mostly inhibitors; Bifunctional 3'-5' exonuclease/ATP-dependent helicase WRN (Homo sapiens), Q14191; note: nearly all actives have a fitted effect of over 55% in size
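Kinetic red-fluorescence monitoring (525/598 nm) tracks WRN helicase activity after 100 nM fluorophore-quencher forked duplex and 2 mM ATP are added to 20 nM enzyme pretreated 15 min at room temperature with compound.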
Pol kappa inh-1: qHTS for Inhibitors of Polymerase Kappa; Potency, µM (series often up to 107 µM), hits mostly inhibitors; purified Pol kappa, fluorescent DNA synthesis assay, 10 min; actives 0.53% (n = 400,000); AID 588579, 2011
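Inhibition of 10 nM Pol kappa is measured by a fluorescent read-out at 0 and 10 min following addition of 50 nM substrate (final), with a 15-min room-temperature compound preincubation.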
Pol beta inh: qHTS Assay for Inhibitors of DNA Polymerase Beta. P06746. Pol beta primer extension/strand displacement, fluorescence kinetic. Potency, µM (doses to about 114 µM), hits mostly inhibitors. actives 1.3% (n = 340,000)
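10 nM enzyme + cpd, 15 min RT; start with substrate 50 nM final; read 0 min and after 10 min RT. Corrected, normalized data; 4-parameter Hill curve fit.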
GALK confirm: Confirmation Assay for Inhibitors of Human Galactokinase (GALK); actives 70% (n = 150); purified GALK, Kinase-Glo ATP depletion luminescence; shares compounds with Pol eta inh-1; Potency, µM (titrated, usually from 115 µM), most hits filed as inhibitors
GALK redox cs: Confirmatory Assay for Inhibitors of Human Galactokinase (GALK): Phenol-HRP redox assay counterscreen; shares compounds with Pol eta inh-1; Phenol red-HRP H2O2 redox cycling, absorbance 600 nm; Potency, µM (highest dose often 115 µM), most hits filed as inhibitors; actives 40% (n = 150); AID 2035, 2009
HEK293 tox: Secondary Assay for Inhibitors of Human Galactokinase (GALK): HEK-293 Cell Viability Assay; shares compounds with Pol eta inh-1; HEK-293 viability, ATP luminescence (CellTiter-Glo), 24/48 h; Potency, µM (titrated, usually from 46.1 µM), hits mostly inhibitors; actives 10% (n = 170); AID 2547, 2010
Pol kappa inh-2: qHTS for Inhibitors of Polymerase Kappa: Confirmatory Assay for Cherry-picked Compounds; actives 76% (n = 920); Potency, µM, hits mostly inhibitors; purified Pol-kappa, fluorescent strand-displacement substrate; shares compounds with Pol eta inh-1; AID 720501, 2013
Pol eta inh-2: qHTS for Inhibitors of Polymerase Eta: Confirmatory Assay for Cherry-picked Compounds; shares compounds with Pol eta inh-1; Pol eta primer extension, TAMRA/BHQ fluorescence, 10 min; Potency, µM, actives largely listed as inhibitors; actives 64% (n = 2,600); AID 720502, 2013
Numbers stand for hits; i = inactive; ? = inconclusive; nt = not tested or not shown; ! = repeats disagree; [ ] = another dose, or the depositor's remark. Calls come from the whole dose curve; as a rule, active = well fitted curve in the direction sought with a large enough effect; inconclusive = small, poorly fitted or top-dose-only effect, or another doubt; inactive = no such curve, though single readings can be large; an effect the other way counts as inactive or inconclusive.

SMILES	Pol eta inh-1	FEN1 inhibitor	Pol iota inh	WRN inhibitor	Pol kappa inh-1	Pol beta inh	Pol eta inh-2	others
C/C(=N\Nc1ccc(Cl)c(C(=O)O)c1)c1ccc(Br)s1	20µM	i	?	?	?	50.1µM	26.9
COc1ccccc1C1NC(c2ccc3c(c2)OCO3)=CC(c2ccccc2O)N1 (stereo unspecified)	nt	i	?	nt	i	nt	nt
O=C(c1ccccc1)C(c1ccccc1)[n+]1csc2ccccc21 (stereo unspecified)	nt	i	i	nt	i	nt	nt
CCOC(=O)/C=C(\C)Sc1cc(O)c2ccccc2c1O	28.2µM	?	?	i	i	35.5µM	nt	GALK confirm=29.8µM;GALK redox cs=18.8µM;HEK293 tox=?
O=Nc1c(O)ccc2cc(S(=O)(=O)O)ccc12	14µM	?	18µM	i[11.6 µM]	?	nt	30	Pol kappa inh-2=17
COc1cc(-c2[nH]nc3c2C(c2ccoc2)C(C#N)=C(N)O3)cc(OC)c1OC (stereo unspecified)	?	i	?	i	?	17.8µM	?
CC(=O)Nc1ccc(NC(=S)NC(=O)/C=C/c2ccco2)cc1	28µM	50µM	?	?	45µM	i	60
CC(=O)OCC(=O)C1CCC2C3CC=C4CC(O)CCC4(C)C3CCC12C (stereo unspecified)	i	i	i	i	i	nt	nt
O=Cc1cn(CCC(=O)O)nc1-c1cc2ccccc2o1	20µM	i	?	i	?	17.8µM	?	Pol kappa inh-2=21.2
Cc1cc(=O)oc2cc(OCC(=O)NC(Cc3c[nH]c4ccc(O)cc34)C(=O)O)c(Cl)cc12 (stereo unspecified)	25µM	i	71µM	i	?	?	?
O=C(COC(=O)c1cnccn1)Nc1ncc(Cl)cc1Cl	22µM	i	?	?	i	nt	?
CCN(CC)S(=O)(=O)c1cc(NC(=O)CSc2nnc(N)s2)ccc1C	i	i	i	i	i	nt	nt
CS(=O)(=O)C1=NSC2=NC(=O)/C(=C\c3ccc(OS(=O)(=O)c4ccccc4)cc3)C(=N)N21	50.1µM	i	i	i[11.6 µM]	i	?	nt	GALK confirm=33.5µM;GALK redox cs=i;HEK293 tox=i
CCCN(CCC)S(=O)(=O)c1ccc(NC(=O)Cc2cccs2)cc1	?	i	?	i	i	?	76
OC(Cc1ccc2ccccc2n1)c1ccccc1 (stereo unspecified)	nt	i	i	nt	i	nt	nt
COc1cc2c(cc1[N+](=O)[O-])-c1ccc([N+](=O)[O-])cc1C2=NNC(N)=S	10µM	nt	nt	i	nt	nt	nt	Pol kappa inh-2=67
O=C(O)c1c2c(nc3ccc(S(=O)(=O)N4CCC(C(=O)NC5CCCCCC5)CC4)cc13)CCCC2	20µM	i	?	i[11.6 µM]	79.4µM	39.8µM	?
COc1cc(/C=N/NC(=O)c2ccncc2)ccc1OCCN1CCCCC1	i	i	?	i	?	?	nt
Cc1ccc(NC(=O)CC2SC(=O)N(c3ccccc3)C2=O)cc1 (stereo unspecified)	i	i	i	?	i	i	nt
CNC(=S)N/N=C/c1ccc(-c2ccc(C(=O)O)cc2)o1	22µM	i	?	i[11.6 µM]	?	?	34
COc1ccc(C2=NN(c3nc(-c4ccccc4)c(CC(=O)O)s3)C(c3ccco3)C2)cc1 (stereo unspecified)	28.2µM	i	?	?	?	22.4µM	?	Pol kappa inh-2=15
C[C@H](CC[C@@H]1OC1(C)C)C1CC[C@H]2[C@@H]3CC=C4C[C@@H](O)CC[C@]4(C)[C@H]3CC[C@]12C (stereo partly specified)	nt	nt	nt	nt	i[19.4 µM]	nt	nt
CCOC(=O)N1CCN([N+]([O-])=NOc2cc(O/N=[N+](\[O-])N(CC)CC)c([N+](=O)[O-])cc2[N+](=O)[O-])CC1	nt	?	i	nt	i	nt	nt
C/C(=N\Nc1cccc(C(=O)O)c1)c1ccc(Cl)s1	20µM	i	35µM	i	71µM	32µM	27
Cc1c(C(=O)N2CCN(C)CC2)oc2ccc(Br)cc12	i	i	i	i	i	i	nt
SMILES	Pol eta inh-1	FEN1 inhibitor	Pol iota inh	WRN inhibitor	Pol kappa inh-1	Pol beta inh	Pol eta inh-2	others
Cc1ccc(Cl)cc1N1CCN(C(=O)CN(c2ccccc2)S(=O)(=O)N(C)C)CC1	50µM	i	25µM	i[11.6 µM]	?	10µM	nt	Pol kappa inh-2=?
COc1ccc(CCn2c(=S)[nH]c(=O)c3cccnc32)cc1OC	nt	i	i	nt	i	nt	nt
O=C(Cc1ccccc1)N/N=C/c1cc(Br)cc(Br)c1O	i	i	i	i	i	i	nt
C[C@H](N)C(=O)N[C@@H](CO)C(=O)N[C@H](C(=O)N[C@H](C(=O)N[C@H](C(=O)N[C@@H](CC(N)=O)C(=O)N[C@@H](Cc1ccc(O)cc1)C(=O)N[C@H](C(=O)O)[C@@H](C)O)[C@@H](C)O)[C@@H](C)O)[C@@H](C)O	nt	nt	nt	nt	i	nt	nt
Cc1oc2c(cc(NS(=O)(=O)c3ccc(C(C)C)cc3)c3ccccc32)c1C(=O)O	44.7µM	?	?	i[11.6 µM]	?	50.1µM!	?	Pol kappa inh-2=?
O=C1CC(c2nc3ccccc3n2Cc2c(F)cccc2Cl)CN1c1cccc(C(F)(F)F)c1 (stereo unspecified)	nt	i	i	nt	i	i	nt
COc1ccc2nc(-c3ccccc3)[nH]c2c1	i	i	i	i	i	i	nt
O=C(O)c1ccc(Cn2nnc3sc4c(c3c2=O)CCCC4)cc1	20µM	i	?	i[11.6 µM]	?	i	?
CC(C)OC(=O)C(C(=O)C(F)(F)F)c1cc(NS(=O)(=O)c2ccc3ccccc3c2)c2ccccc2c1O (stereo unspecified)	?	?	?	?	i	i	nt	GALK confirm=?;GALK redox cs=i;HEK293 tox=i

Screening data: PubChem BioAssay, National Center for Advancing Translational Sciences (NCATS)
